Assay outcomes as filed in PubChem.
A selection: hits, their analogues and other compounds. The true share with any hit is near 3.1%.
IL2 activator: activates IL-2 in a cell-based reporter assay; IL-2 activation reporter assay, cell-based qHTS; stimulated with anti-CD3/CD4/CD28 beads; in transgenic mouse T cells; activation, % (series mostly up to about 46 µM); actives 0.065% (n = 360,000); AID 652025; in the data active = activation above about 50%; inconclusive = mostly about 30% to 49%; note: 0% is about no effect
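Unstimulated transgenic mouse T cells; 60-min compound exposure; bead-based TCR/CD4/CD28 stimulation; 18 h culture, 37 degrees C; dual fluorescence (EGFP, DsRed) plate cytometry.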
Nrf2 activator: Nrf2 pathway activation; AREc32 ARE-luciferase reporter (MCF7-derived line), luminescence, 24 h; AID 624171; Potency, µM (series often up to 46.1 µM), for the others: at the highest dose activation, most hits filed as activators; actives 0.31% (n = 410,000); note: potency is the fitted concentration of half-maximal effect; % of control where 0% means no effect; nearly all actives have a fitted effect of over 65% in size
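For detection, Steady-Glo was added and plates sat 30 min at RT; before that, AREc32_Fluc cells grown overnight in OPTI-MEM/5% FBS had been treated with 23 nL compound for 24 hr at 37 deg C.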
ELG1 repair inh: ELG1-dependent DNA repair inhibition. Potency, µM (top dose mostly 46.1 µM), for inactives: top-dose activity change, negative = inhibition, actives largely listed as inhibitors. actives 2.3% (n = 330,000). HEK293T ELG1-luciferase reporter, luminescence, 16 h; DNA damage induced by 5-fluorouridine. AID 504467; note: potency is the fitted concentration of half-maximal effect; % is set by controls: 0 for no effect and ±100 for the full control effect; nearly all actives have a fitted effect of over 55% in size
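Quantitative HTS, concentration-response format. 2,000 cells/well co-treated with 5-fluorouridine and compound, 16 hr in 5% CO2 at 37 °C; ONE-Glo luminescence read after 30 min.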
BRCA1 expr act: activators of BRCA1 expression; actives 1.1% (n = 380,000); MCF7-BRCA1-FFLuc reporter, luminescence, 48 h; response scale: scaled: vehicle 0%, 10 µM genistein 100%; Potency, µM (top dose mostly 46.1 µM), for the others: top-dose activation, hits mostly activators; AID 624202; note: potency is the fitted concentration of half-maximal effect; nearly all actives have a fitted effect of over 80% in size
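Luminescence from a BRCA1-driven firefly luciferase in MCF7 cells was the read-out, taken 15 min after substrate addition following 48 h compound exposure at 37 °C. Data were normalized to a 10 microM genistein control and DMSO vehicle.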
Active calls of the source: *; ? = inconclusive; . = not tested or not shown; [ ] = another dose, or the depositor's remark. Unless noted, calls come from the whole dose curve; as a rule, active = well fitted curve in the direction sought with a large enough effect; inconclusive = small, poorly fitted or top-dose-only effect, or another doubt; inactive = no such curve, though single readings can be large; an effect the other way counts as inactive or inconclusive.

SMILES | IL2 activator | Nrf2 activator | ELG1 repair inh | BRCA1 expr act
CN(C)c1ccc(C(CNS(=O)(=O)c2ccc(Cl)cc2)N2CCCC2)cc1 (stereo unspecified) | . | 5% | . | .
Cc1c(/C=N/NC(=O)CNc2ccccc2)c2ccccn2c1C(=O)c1ccc(Cl)cc1 | 0 | 3% | 23µM* | -59%
CCOc1ccc(Nc2ncnc3c2nc2n3CCCCC2)cc1 | . | 2% | . | 12%
COc1ccc(-c2nn3c(-c4cc(-c5ccccc5)n[nH]4)nnc3s2)cc1 | . | . | . | -19%
CCc1ccc(OCC(=O)Nc2ccc(Cl)c(-c3nc4ncccc4o3)c2)cc1 | . | 1% | . | .
O=C(N/N=C/c1ccccc1F)c1cccc2ccccc12 | 0 | ? | 29% | 35%
CCNc1nc(-c2sc(NC(=O)C(C)(C)C)nc2C)c(-n2cc(-c3ccccc3)nn2)s1 | -1 | -3% | . | -65%
COCCn1c(CN2CCN(c3cccc(Cl)c3)CC2)nc2c1c(=O)n(C)c(=O)n2C | -3 | 0% | 15µM* | -46%
O=C(CSc1nc(=O)n2cc(Cl)ccc2n1)Nc1ccc2c(c1)OCO2 | 312* | 0% | -6% | -2%
O=C(c1ccccc1)c1ccc2ccccc2c1 | 0 | 5% | . | 56%
CCN(C(=O)COC(=O)c1c2c(nc3ccccc13)/C(=C/c1ccccc1)CC(C)C2)C1CCS(=O)(=O)C1 (stereo unspecified) | 0 | 8% | 6.5µM* | -89%
CC(C)C(=O)Nc1ccc2nc(SCC(=O)N3CCc4ccccc43)sc2c1 | . | 3% | . | 0%
Cc1ccccc1NC(=O)N(O)C1(C#N)CCCCC1 | -4 | 2% | . | -14%
COc1ccccc1-c1nc(SCC(=O)Nc2ccc(C)c(C)c2)n[nH]1 | . | 8% | . | .
O=C(OCCNc1nc(-c2ccccc2)nc2ccccc12)c1cccnc1 | 0 | 14% | ? | -52%
C=C1C(=O)O[C@H]2[C@H]1[C@H](OC(=O)/C(C)=C\C)C[C@]1(CO1)[C@@H]1[C@H](OC(C)=O)C=C(C)[C@]21O | -5 | 16µM* | . | 0%
O=C(Nc1cc(Sc2ccccn2)cc([N+](=O)[O-])c1)c1cccc(Cl)c1 | -3 | 5% | 6.5µM* | -85%
CC(=O)c1c(C)[nH]c(C(=O)COC(=O)c2c(-c3ccccc3)noc2C)c1C | -5 | 0% | 21µM* | -74%
O=C(CNC(=S)NC(=O)C1CCCCC1)c1ccccc1 | 1 | 2% | ? | 6.3µM*
CCCCC(=O)N(C)c1c(CC)nc2c(OCc3cccc(Cl)c3)cccn12 | -1 | 0%[9.22 µM] | . | 6%
COC(=O)c1c(N)sc(Cc2ccccc2)c1C | -3 | 0% | -3% | -2%
CCCc1nc(SCC(=O)Nc2cc(C)on2)c2ccccc2n1 | 2 | 17% | 26µM* | -52%
CN(C)C(=O)c1ccc(COc2ccccc2Br)o1 | 0 | 9% | ? | 10µM*
CCN1CCN(CCNC(=O)c2ccc(/C=C3/Sc4ccccc4N(Cc4cccc(Cl)c4)C3=O)cc2)CC1 | -3 | -2% | ? | -69%
COc1ccc(CCNC(=O)c2ccccc2NC(=O)c2ccco2)cc1OC | 0 | 2% | 18µM* | -38%
SMILES | IL2 activator | Nrf2 activator | ELG1 repair inh | BRCA1 expr act
COc1cc(C(=O)OCCCc2cc3ccccc3c(=O)o2)cc(OC)c1OC | 0 | -1% | ? | 0%
Oc1oc(-c2ccccc2)nc1C=NCc1ccccc1 | -1 | 0% | ? | 10µM*
O=C1NC2c3c(Cl)sc(Cl)c3C(=O)C2O1 (stereo unspecified) | -1 | 16µM* | . | 10%
CCCOc1cccc(C2c3c(oc4ccc(F)cc4c3=O)C(=O)N2CCc2ccc(OC)cc2)c1 (stereo unspecified) | . | 0% | . | .
C[C@]12c3[nH]c4ccc(Cl)cc4c3CCN1C(=O)[C@@H](CC(=O)NCCc1ccccn1)C[C@@H]2C(=O)N1CCCCC1 | -1 | 7% | 7.3µM* | -6%
Nc1ccc(O)c2c(=O)cc(-c3ccccc3Cl)oc12 | 0 | 3% | ? | 2.8µM*
CCCN(C(=O)Nc1cn(CC(C)C)c(=O)c2ccccc12)c1ccc(F)cc1 | . | 2% | . | 0%
O=C(Cc1csc(N2CCOCC2)n1)N/N=C/c1ccc(O)c(O)c1O | 2 | 0% | 13µM* | -18%
COc1cccc2cc(-c3nc(-c4cccs4)no3)c(=O)oc12 | . | 0% | . | .
O=C(N/N=C/c1ccc(O)cc1O)c1ccc(CN2C(=O)c3cccc4cccc2c34)cc1 | -1 | 0% | 2.9µM* | -79%
CC1CCc2nc(N)c(C#N)c(-c3ccncc3)c2C1 (stereo unspecified) | -2 | -1% | 2% | 1%
COc1ccc(NC(=O)c2sccc2C)c([N+](=O)[O-])c1 | 0 | 4% | ? | 11µM*
CCOC(=O)c1cccc(-n2c(C)nc3ccccc3c2=O)c1 | -4 | 0% | 4% | -21%
CC(C)NC(=O)C1CCN(C(=O)c2cc3sccc3n2Cc2ccc(Cl)cc2)CC1 | . | 0% | . | .
COc1ccc(NC(=O)CNC(=O)c2nn(-c3ccc(OC)c(OC)c3)c(=O)c3ccccc23)c(OC)c1 | 0 | 0% | ? | -1%
O=C(CSc1nc2ccccc2s1)N/N=C/c1ccco1 | 1 | 5µM* | 16% | -20%
Cc1nn(CC(=O)NC2CCCCC2)c(=O)c2cc3cc(F)ccc3n12 | . | 0% | . | .
Fc1ccc2c(c1)/C(=N/Nc1ccccn1)CCS2 | -3 | 11µM* | 4% | -26%
C/C(=N\NC(=S)Nc1cc(S(=O)(=O)N2CCOCC2)ccc1Cl)c1ccc(N2CCOCC2)cc1 | -2 | 0% | ? | 1%
O=C(c1ccccc1)c1ccc(N2CCOCC2)c(NC(=O)c2ccco2)c1 | -2 | 2% | 16µM* | -2%
CN(C)/N=C/C=C1\CCC/C(=C/c2cccs2)C1=O | 1 | 10µM* | ? | ?
COc1ccc([C@H]2CC(=O)C=C(c3cccc(Br)c3)C2)cc1OC | -4 | 0% | 18µM* | -36%
Cc1c(-c2cccc(Cl)c2)nc2ccccc2c1C(=O)OCC(=O)Nc1ccc2c(c1)OCO2 | -5 | 0% | 18µM* | -79%
Cc1ccc(O)c(NC(=O)c2noc3c2CCCC3)c1 | . | 7.9µM* | . | .
CCn1cnc2c(=O)oc3ccc(S(=O)(=O)Nc4ccc(OC)cc4)cc3c21 | . | 6% | . | .
SMILES | IL2 activator | Nrf2 activator | ELG1 repair inh | BRCA1 expr act
CCCNC(=O)OC[C@H]1O[C@H](CCO/N=C(\C)CCN2CCc3nc(-c4ccccc4)c(-c4ccccc4)cc3C2)C=C[C@@H]1Oc1ccc(OC)cc1 | . | . | 6.5µM* | .
Cc1ccccc1NC(=O)CN1C(=O)S/C(=C\c2ccc(-c3cc(C(=O)O)ccc3C)o2)C1=O | 77* | 0% | 7% | 4%
N#C/C(=C\c1cc2ccccc2nc1N1CCOCC1)C(=O)Nc1ccc(N2CCOCC2)cc1 | -4 | -1% | 12µM* | -18%
Cc1ccc(Nc2nnc(-c3ccc(C)c(S(=O)(=O)N4CCOCC4)c3)c3ccccc23)c(C)c1 | . | 0% | . | .
CC(C)(C)OC(=O)[C@H](Cc1ccccc1)NC(=O)c1[nH]cnc1C(=O)Nc1ccc(Cl)cc1 | 0 | -5% | ? | -92%
COc1ccc(-c2nnc(NC(=O)c3ccc(S(=O)(=O)N4CCCc5ccccc54)cc3)o2)cc1 | -2 | 0% | ? | -89%
Cc1ccc(O)c(NC(=O)c2ccc3c(c2)C(=O)N(CC(C)C)C3=O)c1 | -4 | 0% | ? | 7.9µM*
